From PubChem BioAssay
A number with no mark means an inactive call. How the calls were made is not given here.

Target: Pantothenate synthetase (Mycobacterium tuberculosis (strain ATCC 25618 / H37Rv)) (UniProt P9WIL5)
Assay: Coupled enzyme confirmation of inhibitors against recombinant Mtb PanC (AID 375);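 further: 0% = full reaction with vehicle and 100% = no enzyme background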
Conditions: coupled enzyme assay; at 10 µM, stronger effect = higher value

Chain of Pantothenate synthetase (Mycobacterium tuberculosis (strain ATCC 25618 / H37Rv)) (P9WIL5 whole entry, looked up): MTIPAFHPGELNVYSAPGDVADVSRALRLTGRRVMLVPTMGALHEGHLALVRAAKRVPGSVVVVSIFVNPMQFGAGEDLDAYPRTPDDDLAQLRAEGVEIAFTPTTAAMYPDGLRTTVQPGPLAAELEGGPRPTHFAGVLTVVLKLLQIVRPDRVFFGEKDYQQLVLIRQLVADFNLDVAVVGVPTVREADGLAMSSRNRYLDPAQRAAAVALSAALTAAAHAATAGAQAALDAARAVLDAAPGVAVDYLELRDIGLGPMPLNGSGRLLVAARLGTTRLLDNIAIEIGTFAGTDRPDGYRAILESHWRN

Row | SMILES | inhibition
1 | CN1CCN(c2ncnc3c2cnn3-c2ccc(Cl)cc2)CC1 | 1%
2 | O=C(CCNC(=O)Cn1ccc2ccccc2c1=O)NCCN1CCN(c2ccccc2F)CC1 | 0%
3 | Cc1cc(C(=O)CN2C(=O)c3ccccc3C2=O)c(C)n1Cc1cccs1 | 0%
4 | O=C(NCCCN1CCN(c2cccc(Cl)c2)CC1)c1ccc(N2CCCC2=O)cc1 | 1%
5 | COc1ccc(-c2noc(CCCC(=O)O)n2)cc1 | 8%
6 | O=C(C1CCC1)N1CCc2cc(S(=O)(=O)Nc3ccc4c(c3)OCO4)ccc21 | 16%
7 | CCOC(=O)c1ccc(Oc2nc(SC)nc(N(C)C)n2)cc1 | 1%
8 | Cc1ccc(C(=O)CSc2nnc(CNc3ccc(C)cc3C)o2)cc1 | 7%
9 | O=C(Cc1ccccc1)N1CCCC(c2nc(-c3cccs3)no2)C1 (stereo not given) | 0%
10 | O=C(O)C1CCCN1C(=O)c1cccs1 (stereo not given) | 7%
11 | CCN(CC)CCOC(=O)C(c1ccccc1)c1ccccc1 | 0%
12 | Cc1nn(C)c(C)c1NC(=O)CSc1nc(Cc2ccccc2)nc2c1cnn2-c1ccccc1 | 2%
13 | Cc1cccc(-n2ncc3c(N(CCO)CCO)ncnc32)c1 | 0%
14 | CC(C)c1nnc(NC(=O)c2cnccn2)s1 | 0%
15 | CS(=O)(=O)N(CC(=O)N1CCCCCC1)c1ccccc1 | 8%
16 | Nc1ccc(Sc2nnnn2-c2ccccc2)c(Cl)c1 | 6%
17 | O=C(c1cccc(C(=O)N2CCN(c3ccccc3)CC2)c1)N1CCN(c2ccccc2)CC1 | 0%
18 | COc1ccc(Br)cc1S(=O)(=O)N1CC(C)OC(C)C1 (stereo not given) | 7%
19 | CC1CCCc2sc3nc(NCc4ccco4)n4ncnc4c3c21 (stereo not given) | 0%
20 | COCCNC(=O)c1ccc(CS(=O)(=O)c2c(Cl)cccc2Cl)o1 | 0%

Row | SMILES | inhibition
21 | O=C(c1nn2cccnc2c1Cl)N1CCN(c2ccccc2)CC1 | 6%
22 | Cc1ccc(CSc2nc3c(c(=O)[nH]2)C(c2ccncc2)C2=C(CCCC2=O)N3)cc1 (stereo not given) | 4%
23 | Cc1nc2c(-c3ccccc3)c(C)nn2c(C)c1CCC(=O)O | 0%
24 | c1ccc(Cn2nnc3c(N4CCCCCC4)ncnc32)cc1 | 7%
25 | O=c1c(O)c(-c2ccc(O)cc2O)oc2cc(O)cc(O)c12 | 9%
26 | O=C(O)CCCC(=O)Nc1ccc(Br)cc1C(=O)O | 0%
27 | NC(=O)c1sc2nc3c(c(-c4ccco4)c2c1N)CCC3 | 0%
28 | CCOc1ccccc1-n1nnnc1SCC(=O)Nc1cc2oc3ccccc3c2cc1OC | 0%
29 | O=C(CSc1nnc(CNC(=O)c2cccs2)o1)NCCc1ccccc1 | 0%
30 | CCOC(=O)c1ccc(N=c2sc(C(=O)OC)cc(=O)n2Cc2ccco2)cc1 | 0%
31 | O=c1[nH]c(NCc2ccco2)nnc1Cc1ccccc1Cl | 0%
32 | COCCNC(=O)c1ccc2c(c1)nc(C)n2-c1cccc(F)c1 | 9%
33 | O=C(Cn1ncc2c1-c1ccccc1OC2)N1CCc2ccccc21 | 0%
34 | CC(C)n1c(CN2CCN(C)CC2)nc2c1c(=O)n(C)c(=O)n2C | 0%
35 | Cc1ccc(-n2nc(C(=O)N3CCN(C)CC3)c3c4ccccc4n(C)c3c2=O)cc1 | 0%
36 | CCS(=O)(=O)N1CCC(C(=O)NC2CCCCCCC2)CC1 | 1%
37 | Cn1c(=O)c2c(nc(NCCc3ccccc3)n2CC(=O)NCCc2ccccc2)n(C)c1=O | 0%
38 | Nc1nnn(Cc2ccccc2)n1 | 0%
39 | CCOc1ccc(NC(=O)C(C)Sc2nnc(C)n2C)cc1 (stereo not given) | 0%
40 | Cc1cc(C)c(C(=O)Nc2ccc(S(=O)(=O)Nc3onc(C)c3C)cc2)c(C)c1 | 8%
